Measurements published in ChEMBL document CHEMBL1157539, “Thousands of chemical starting points for antimalarial lead identification” (Nature, 2010).

Key:
Type in all cases: functional
Plasmodium falciparum [1] = test: GSK_TCMDC: Inhibition of Plasmodium falciparum 3D7 in whole red blood cells, using parasite LDH activity as an index of growth. Test compounds present at 2uM
Plasmodium falciparum [2] = test: GSK_TCMDC: Inhibition of Plasmodium falciparum Dd2 in whole red blood cells, using parasite LDH activity as an index of growth. Test compounds present at 2uM
HepG2 = test: GSK_TCMDC: Percent inhibition of human HepG2 cell line. Test compounds present at 10uM.

Row | SMILES | Inhibition (Plasmodium falciparum [1]) [%] | Inhibition (Plasmodium falciparum [2]) [%] | Inhibition (HepG2) [%]
1 | COc1ccc(CNCc2ccc(F)cc2)cc1-c1ccc(S(=O)(=O)NCCN2CCCC2)s1.O=C(O)C(F)(F)F | 100 | 65 | 61
2 | COCCNCc1cccc(-c2ccccc2CN(C(=O)c2ccc3c(c2)OCO3)c2ccc(OC)cc2)c1.O=C(O)C(F)(F)F | 90 | 46 | 6
3 | OC(CNc1ccnc(Nc2cccc(Cl)c2)n1)c1ccc(C(F)(F)F)cc1 (stereo not given) | 100 | 61 | 13
4 | CC(C)Sc1nc(-c2ccccc2)nc2c1COC(C)(C)C2 | 98 | 41 | 2
5 | CN(Cc1cc(C(F)(F)F)cc(C(F)(F)F)c1)C(=O)C1CNCC1c1ccc(F)cc1.Cl (stereo not given) | 92 | 4 | 1
6 | C#Cc1cccc(NC(=O)[C@H](CC2CCCCC2)Nc2ccc(C#N)c3ccccc23)c1.O=C(O)C(F)(F)F | 100 | 99 | 48
7 | CN(c1ccc(NC(=O)c2ccc(F)cc2)cc1)C1CCN(Cc2cccc(F)c2)C1.O=C(O)C(F)(F)F (stereo not given) | 81 | 74 | 3
8 | Cc1ccc2c(c1)NCC21CCN(C[C@@H](O)C2CCN(c3cc(C#N)ccn3)CC2)CC1C (stereo not given in full) | 90 | 79 | 28
9 | O=C(Nc1cccc(-c2ccc(-c3nc4cc(C(F)(F)F)ccc4[nH]3)cc2)c1)c1csnn1 | 98 | 93 | 23
10 | Cc1noc(C)c1S(=O)(=O)N(C)Cc1ccc(-c2ccc(Cl)cc2)o1 | 100 | 100 | 10
11 | Cc1cc(N[C@@H](Cc2ccccc2)C(=O)NCc2cccs2)nc(Nc2ccccc2)n1.O=C(O)C(F)(F)F | 96 | 36 | 3
12 | O=S(=O)(Nc1ccc(CCN2CCCCC2CCN2CCCC2)cc1)c1cccc2cccnc12 (stereo not given) | 100 | 0 | 20
13 | CO/C(=C\C=C\c1cc2cc(Cl)c(Cl)cc2[nH]1)C(=O)NC1CCN(CCCc2ccccc2)CC1 | 93 | 75 | 59
14 | Cc1[nH]c(C)c(-c2ccc(-c3ccc(C(F)F)cc3)nc2)c(=O)c1Cl | 97 | 96 | 0
15 | CN1CCN(Cc2ccc(OCc3cccc(COc4ccc(CN5CCN(C)CC5)cc4I)c3)c(I)c2)CC1.Cl | 92 | 69 | 93
16 | Cc1ccc(CNC(=O)[C@H](CC(C)C)Nc2cc(C)nc(NCc3ccccc3C)n2)cc1.O=C(O)C(F)(F)F | 87 | 35 | 3
17 | CCNC(=O)Nc1ccc(N(C)c2ccnc(NC3CC3)n2)cc1 | 100 | 80 | 21
18 | Cc1[nH]c(C)c(-c2ccc(CCc3ccc(F)cc3F)cc2)c(=O)c1Br | 97 | 98 | 0
19 | Nc1cccc(CNCc2cccc(-c3cccc(-c4nc5cc(F)ccc5[nH]4)c3)c2)c1.O=C(O)C(F)(F)F | 100 | 82 | 5
20 | O=C(Cc1ccc(Cl)cc1)NC1CCN(c2ccnc3cc(Cl)ccc23)C1.O=C(O)C(F)(F)F (stereo not given) | 82 | 99 | 13
21 | CN(C)c1ccc(CN2CCC(NC(=O)c3ccc(-c4cccc(C(F)(F)F)c4)s3)CC2)cc1.O=C(O)C(F)(F)F | 97 | 40 | 90
22 | COc1c(C(=O)NC2CCN(Cc3ccccc3)C2)cnc2ccccc12.Cl (stereo not given) | 86 | 12 | 2
23 | COc1ccc(NC(=O)c2ccc(-c3nc(-c4cccc(C(F)(F)F)c4)cs3)cc2)cc1N1CCN(C)CC1 | 98 | 59 | 29
24 | Br.CCc1c(CCNCCCCCCNCCc2ccc(Br)cc2)ccc(O)c1O | 95 | 1 | 11
25 | O=C(NCCN1CCCC1)c1cccc(-c2ccc(-c3nc4ccccc4[nH]3)s2)c1 | 96 | 13 | 27
26 | Cc1[nH]cc(Br)c(=O)c1-c1ccc(Oc2ccc(OC(F)(F)F)cc2)cc1 | 96 | 92 | 22
27 | Cc1c(C)c2c(c(C)c1O)CC[C@@](C)(C(=O)N1CCC(CCN3CCC(c4c[nH]c5ccccc45)CC3)CC1)O2 | 98 | 91 | 37
28 | CCNc1cc(C(=O)N[C@@H](Cc2cccc(F)c2)[C@H](O)CNC(C)CCCC(C)C)cc(N2CCCCS2(=O)=O)c1.Cl (stereo not given in full) | 98 | 97 | 0
29 | CN1CCN(CC2(Nc3nccc(NCc4ccc(Cl)cc4Cl)n3)CCCCC2)CC1 | 98 | 58 | 98
30 | O=C(Nc1ccc(-c2cccc(-c3nc4ccccc4[nH]3)c2)cc1)c1cnn2cccnc12 | 99 | 36 | 64
